Data as given in the supplement of paper PMC3545927.
The other results are listed elsewhere or left out. The hit rate among all sequences tested is not known here.

Biological target: furin, P09958
Assay: furin cleavage Z-score vs untreated control; higher = more cleavage, active = 3.5 or more, inactive = 1 or less, 8 variable residues between constant flanks
How it was run: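 Cleavage by purified furin was measured on 8-mer peptides fused to a cDNA oligonucleotide and held on magnetic beads by their N-terminus. Reactions (0.01 ml, 1:10 enzyme:substrate) ran 7.5, 15 or 30 min in 50 mM HEPES pH 7.5 with CaCl2 and NaCl. Released DNA was adapter-tagged by PCR and sequenced, with read counts giving abundance. Log counts versus furin-free reactions were lowess-adjusted and scaled by median absolute deviation to give the cleavage Z-score.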

Chain of furin, P09958 (P09958 whole entry): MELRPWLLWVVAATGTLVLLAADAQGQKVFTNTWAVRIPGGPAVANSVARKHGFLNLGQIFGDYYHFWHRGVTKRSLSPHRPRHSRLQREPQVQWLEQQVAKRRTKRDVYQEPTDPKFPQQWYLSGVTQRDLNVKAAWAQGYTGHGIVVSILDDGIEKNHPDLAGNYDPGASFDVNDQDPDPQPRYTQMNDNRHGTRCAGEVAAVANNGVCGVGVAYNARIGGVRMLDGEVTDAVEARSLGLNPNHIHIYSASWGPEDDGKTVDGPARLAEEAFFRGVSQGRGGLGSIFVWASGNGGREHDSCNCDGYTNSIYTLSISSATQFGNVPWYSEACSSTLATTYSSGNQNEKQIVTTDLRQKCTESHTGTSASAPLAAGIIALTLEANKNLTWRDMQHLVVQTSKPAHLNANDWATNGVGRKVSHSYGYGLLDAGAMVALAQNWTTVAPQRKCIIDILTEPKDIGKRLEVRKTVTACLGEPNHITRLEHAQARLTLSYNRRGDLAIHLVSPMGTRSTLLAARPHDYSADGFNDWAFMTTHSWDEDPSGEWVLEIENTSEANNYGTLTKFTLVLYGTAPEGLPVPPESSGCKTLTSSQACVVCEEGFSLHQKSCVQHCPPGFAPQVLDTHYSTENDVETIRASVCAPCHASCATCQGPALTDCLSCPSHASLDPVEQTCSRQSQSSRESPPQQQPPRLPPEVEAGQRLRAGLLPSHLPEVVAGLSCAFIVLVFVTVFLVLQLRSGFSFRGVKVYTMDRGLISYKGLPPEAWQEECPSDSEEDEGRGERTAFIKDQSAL

| Sequence | furin cleavage Z-score (7.5 min) | furin cleavage Z-score (15 min) | furin cleavage Z-score (30 min) |
| --- | --- | --- | --- |
| CAMEECVQHLAGNASASA [HC23] | 0.873 (inactive) | 1.67 | 1.34 |
| CASGPWITPRAGNASASA [HC460] | -0.377 (inactive) | 1.52 | -0.355 (inactive) |
| CAITSRIIRSAGNASASA [FS-1217] | 9.87 (active) | 8.44 (active) | 6.88 (active) |
| CADGGRVSRSAGNASASA [FS-223] | 3.4 | 4.59 (active) | 5.66 (active) |
| CAITNRPPRSAGNASASA [FS-1216] | 2.7 | 5.07 (active) | 2.23 |
| CATTPCSSSWAGNASASA [HC1897] | -0.808 (inactive) | 1.71 | -0.0324 (inactive) |
| CAEATTPCSGAGNASASA [HC1963] | -1.21 (inactive) | -0.00595 (inactive) | 0.567 (inactive) |
| CAREMEECSQAGNASASA [HC1793] | 0.916 (inactive) | -0.677 (inactive) | 1.51 |
| CAWETARHTPAGNASASA [HC1569] | 0.673 (inactive) | 0.503 (inactive) | -0.633 (inactive) |
| CAPKGPVIQMAGNASASA [HC707] | -0.0909 (inactive) | 0.949 (inactive) | 0.762 (inactive) |
| CAVVNCSMSYAGNASASA [HC2041] | 0.601 (inactive) | 1.6 | -0.0752 (inactive) |
| CATARRHGRDAGNASASA [FS-878] | 6.42 (active) | 7.12 (active) | 6.27 (active) |
| CAAPGRDGRDAGNASASA [FS-397] | -0.000356 (inactive) | -1.26 (inactive) | -0.555 (inactive) |
| CATAARRLRDAGNASASA [FS-382] | 1.54 | 3.67 (active) | 3.74 (active) |
| CAGRTGRGKPAGNASASA [HC905] | -1.05 (inactive) | -0.843 (inactive) | -1.55 (inactive) |
| CARKKRIKRRAGNASASA [FS-2266] | 13.1 (active) | 14.5 (active) | 11.5 (active) |

| Sequence | furin cleavage Z-score (7.5 min) | furin cleavage Z-score (15 min) | furin cleavage Z-score (30 min) |
| --- | --- | --- | --- |
| CADSSRIKRRAGNASASA [FS-1449] | 8.08 (active) | 10.6 (active) | 8.94 (active) |
| CARKKRLENRAGNASASA [FS-2214] | 1.32 | 0.582 (inactive) | 0.84 (inactive) |
| CADISRIKRGAGNASASA [FS-756] | 2.64 | 4.17 (active) | 2.27 |
| CAHKSRKERRAGNASASA [FS-536] | 1.88 | 4.97 (active) | 3.69 (active) |
| CAWVCCSMSYAGNASASA [HC1988] | 0.172 (inactive) | 0.44 (inactive) | 1.05 |
| CARPLRGVSGAGNASASA [FS-3018] | -0.934 (inactive) | -0.697 (inactive) | -0.66 (inactive) |
| CAEAALENLVAGNASASA [HC533] | -0.446 (inactive) | -0.46 (inactive) | -1.1 (inactive) |
| CARLKRHPEEAGNASASA [FS-2276] | 1.2 | 3.98 (active) | 3.45 |
| CARLKRRQEEAGNASASA [FS-2709] | -0.805 (inactive) | 0.691 (inactive) | 1.04 |
| CARLKRAVSEAGNASASA [FS-2704] | 8.88 (active) | 10.6 (active) | 7.25 (active) |
| CARLKRTNGNAGNASASA [FS-1963] | 0.424 (inactive) | 2.26 | 1.1 |
| CARLKRVVPDAGNASASA [FS-2221] | 3.21 | 5.12 (active) | 6 (active) |
| CARLKKIKDDAGNASASA [FS-1740] | -0.946 (inactive) | -0.774 (inactive) | -1.39 (inactive) |
| CARLKRAVWIAGNASASA [FS-2989] | 5.97 (active) | 7.83 (active) | 8.13 (active) |
| CARLKRIVFDAGNASASA [FS-2570] | 0.11 (inactive) | 0.63 (inactive) | 1.98 |
| CARLDRHVFIAGNASASA [FS-2042] | -0.675 (inactive) | -1.39 (inactive) | -0.0693 (inactive) |
